The full list was thinned out, with hits kept by preference.
BJeLR viab HTS: compounds reducing viability of BJeLR cells; BJeLR fibroblasts viability, CellTiterGlo ATP luminescence, 48 h; HRASV12, hTERT and SV40 LT/ST transformed; viability loss activity score, % (test concentration not listed); hit rate 0.64% among 30,000; in the data active = viability loss activity score above about 50%; inconclusive = no clear call, values can overlap the other calls; inactive = below about 35%;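 note: higher score means fewer live cells and less ATP luminescence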
Hedgehog inh: blocks Sonic Hedgehog signaling | hit rate 2.1% among 22,000 | Shh-LIGHT2 Gli-luciferase reporter, 30 h | inhibition, % (no concentration beside the values);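 active = mean inhibition across valid replicates above about 65%, limit read from the data; inconclusive = mean under the limit, yet half or more replicates past it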;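 note: pathway switched on by Shh-conditioned medium diluted 1 in 25 in low serum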
Starred values were filed as active, the others as inactive; u = inconclusive; x = no result given.

SMILES | BJeLR viab HTS | Hedgehog inh
Cc1ccc(S(=O)(=O)Nc2ccc3c(c2)CC(=O)N([C@@H](C)CO)C[C@H](C)[C@@H](CN(C)Cc2ccc(C(F)(F)F)cc2)O3)cc1 | x | 69*
C[C@@H]1CN([C@@H](C)CO)C(=O)c2cccc(NC(=O)Nc3ccc4c(c3)OCO4)c2O[C@H]1CN(C)S(=O)(=O)c1ccc(F)cc1 | -12 | 1
COC(=O)C[C@H]1C(C)(C)C(=O)[C@@H]2C[C@@]3(O)C4=CC(=O)O[C@@H](c5ccoc5)[C@]4(C)CCC3[C@@]1(C)C2=O (stereo not given in full) | 3 | 86*
O=S(=O)(Nc1nc2ccccc2nc1NCCc1ccccc1)c1ccc(Cl)cc1 | 7 | 78*
Cc1ccc(-c2csc3ncnc(NCCN4CCNC4=O)c23)cc1 | 2 | x
N#C/C(=C(\O)c1ccc(C(=O)c2ccccc2)cc1)c1nc2ccccc2s1 | 3 | 96*
COc1ccc(C[C@H](N)C(=O)N[C@H]2[C@@H](O)[C@H](n3cnc4c(N(C)C)ncnc43)O[C@@H]2CO)cc1 | 4 | 85*
COc1ccc(/C=C2\C(=O)C3(C)CCC2C3(C)C)cc1 (stereo not given) | -3 | x
CC(C)(C)c1cc(O)c(C(C)(C)C)cc1O | 4 | 90*
CC(C)NC(=O)Nc1ccc2c(c1)C(=O)N([C@@H](C)CO)C[C@H](C)[C@H](CN(C)Cc1ccc(-c3ccccc3)cc1)O2 | 2 | 5
CNCCNS(=O)(=O)c1cccc2cnccc12 | 4 | -23
O=C(Nc1ccccc1)C1CCCCC1 | -4 | x
Cc1noc(C)c1NC(=O)N(C)C[C@@H]1Oc2ccc(NC(=O)CCN3CCOCC3)cc2CC(=O)N([C@H](C)CO)C[C@H]1C | x | -8
C=C1C(=O)O[C@@H]2[C@H]1[C@H](O)C[C@]1(C)[C@@H](O)CC=C(C)[C@@H]21 | -5 | -11
O=C(C1CCCCC1)N(c1ccc2oc3c(c2c1)CCCC3)S(=O)(=O)c1cccs1 | 1 | x
CCN(CC)c1ncc2c(=S)[nH]c(=S)[nH]c2n1 | 3 | 2
CC1CCN(Cc2ccc(NC(=O)Nc3cccs3)cc2)CC1 | 7 | x
Cc1oc(-c2ccc(Cl)cc2)nc1CN1CCC(C(=O)NC(C)CCc2ccccc2)CC1 (stereo not given) | -1 | x
C=C1C(=O)O[C@H]2[C@H]1[C@@H](OC(=O)/C(C)=C\C)C(OC(C)=O)/C(C(=O)OC)=C\CC[C@@]1(C)O[C@H]21 (stereo not given in full) | 68* | -72
CCOC(=O)c1c(C)nsc1Nc1cc(C)ccc1C | 2 | x
O=C1CC(SCc2ccc(Cl)cc2)C(=O)N1c1ccc(Br)cc1 (stereo not given) | 2 | 94*
Cc1cc(C)c2c3n(nc2n1)C(=O)NC(C(F)(F)F)(C(F)(F)F)N3 | -3 | x
C[C@H]1CN([C@@H](C)CO)C(=O)Cc2cc(NC(=O)Nc3ccc(C(F)(F)F)cc3)ccc2O[C@H]1CN(C)C(=O)Nc1ccc2c(c1)OCO2 | x | -23
CCOC(=O)Cc1csc(NC(=O)c2ccccc2)n1 | -2 | x
CN(C)C(=O)COc1cc2oc(=O)c3c(c2cc1Cl)CCC3 | 0 | x
SMILES | BJeLR viab HTS | Hedgehog inh
C=CCn1c(Sc2ncnc3c2cnn3-c2ccccc2)nnc1-c1ccncc1 | 69* | x
CC1CCc2c(cc(-c3ccccc3)n2-c2ccc(C(=O)NCCN3CCN(C)CC3)cc2)C1 (stereo not given) | 11 | x
Cc1cc(Br)ccc1NCc1ccc2c(c1)OCO2 | -5 | -35
CCN(CC)c1ccc(N=c2ccc3ccccc3n2C)cc1 | 5 | x
CC(=O)OCC(=O)[C@@]1(O)[C@H](C)C[C@H]2[C@@H]3CCC4=CC(=O)C=C[C@]4(C)[C@@]3(F)[C@@H](O)C[C@@]21C | -16 | 82*
O=C1c2c(O)cc(O)cc2OC(c2ccc(O)cc2)C1C1C(=O)c2c(O)cc(O)cc2OC1c1ccc(O)cc1 (stereo not given) | x | -42
CC(=O)[C@@]1(O)CC[C@H]2[C@@H]3C[C@H](C)C4=CC(=O)C=C[C@]4(C)[C@@]3(F)[C@@H](O)C[C@@]21C | -13 | 67*
C[C@H](CO)N1C[C@H](C)[C@H](CN(C)S(=O)(=O)c2ccc(F)cc2)Oc2c(NC(=O)Nc3ccc4c(c3)OCO4)cccc2C1=O | 1 | 92*
O=C(NCCc1ccc(Cl)cc1)c1cc2c(=O)[nH]c3ccccc3c2s1 | 4 | x
C=C1C(C2(C)C=CC(=O)C(C)(C)C2CC(=O)OC)CC[C@@]2(C)[C@H](c3ccoc3)OC(=O)C3OC132 (stereo not given in full) | 91* | u
CC(=O)Oc1ccc(-c2coc3cc(OC(C)=O)cc(OC(C)=O)c3c2=O)cc1 | 1 | -60
CCCNC(=O)c1ccc2nc(N3CCCCC3)sc2c1 | 9 | x
CC(C)(C)c1ccc(C(=O)Nc2ccc(NC(=O)c3ccccc3F)cc2)cc1 | 3 | 15
c1csc(CSc2nc3ccccc3[nH]2)c1 | 5 | x
CCc1ccc(N2C(=O)CC(Sc3ccccc3N)C2=O)cc1 (stereo not given) | -2 | x
COc1ccc(-c2nc(C)c(CCNS(=O)(=O)N(C)C)s2)cc1 | -7 | x
C[C@H](CO)N1C[C@H](C)[C@H](CN(C)S(=O)(=O)c2ccc(F)cc2)Oc2c(NC(=O)Nc3ccc(F)cc3)cccc2C1=O | 1 | 101*
